The text below walks through data of PubChem BioAssay (Tox21).

Results filed as inconclusive are left out. Entries that show only a call come without a potency. Unmarked numbers belong to inactive results. Active and inactive are the calls of the source. Calls follow the shape of the dose curve; as a rule, active = well fitted cell-killing curve with a large enough effect in the repeat runs; inconclusive = weak or mixed curves, or effect the other way; inactive = flat fitted curve, though single readings scatter.

The assay is described as follows: qHTS RealTime-Glo MT Cell Viability Assay in HepG2 cells - 0 hour (AID 1224889). Also: nearly all actives have a fitted effect of over 50% in size. The note with it: RealTime-Glo luminescence; series mostly up to 76.8 µM. The source says:
U.S. Tox21 Program National Center for Advancing Translational Sciences [NCATS] NIH Chemical Genomics Center [NCGC] U.S. Environmental Protection Agency [EPA] National Institutes of Environmental Health Sciences [NIEHS] National Toxicology Program [NTP] U.S. Food and Drug Administration [FDA] Tox21 Assay Overview: Measure of cell viability is critical in the cell-base assay. Analysis of cell viability is necessary for the characterization of cell responses to cytotoxic drugs and environmental stress. A RealTime-Glo MT Cell Viability Assay to monitor cell viability in real time of continues cell culture during 40 hours of compound treatment was used to screen Tox21 10K library compounds in HepG2 cells. The RealTime-Glo MT Cell Viability Assay is a nonlytic, homogeneous, bioluminescent method to measure cell viability in real time using a simple, plate-based method. The assay involves adding NanoLuc luciferase and a cell-permeant prosubstrate to cells in culture. Viable cells reduce the proprietary prosubstrate to generate a substrate for NanoLuc luciferase. This substrate diffuses from cells into the surrounding culture medium, where it is rapidly used by the NanoLuc Enzyme to produce a luminescent signal. The signal correlates with the number of viable cells, making the assay well suited for cytotoxicity studies.
Tox21 Assay Protocol Summary: The mixture of HepG2 cell suspension and reagents were dispensed at 600cells/6 ul/well in 1536-well tissue culture treated black solid bottom plates using a Multidrop dispenser. After the assay plates were incubated at a 37 C/5% CO2 incubator for 5 hours, 23 nL of compounds dissolved in DMSO, positive and negative controls was transferred to the assay plate by a pintool work station. The plates were incubated at 37 C for 40 hours. The luminescence intensity were measured at 0h, 8h, 16h, 24h, 32h and 40h time points using ViewLux plate reader during compound treatment.
On the technique in general: qHTS replaces the single test concentration by a dilution series.
On to `CCC(CC)CO`, for which the Potency entry was “inactive”.
The same measure, in the same setting: the same measure for `O=C1O[C@@H]2[C@@H](O)[C@H](O)O[C@@H]2[C@H]1O`: “inactive”.
For `CC(C)(C)OC(=O)c1ccc(O)cc1`, the Potency entry is “inactive”.
Same read-out and setting: the entry for `Oc1ccccc1-c1nnco1` is “inactive”; for `CCCCCCCCSCC` it is “inactive”; for `CCCC/C=C/C=C\C=O` it is “inactive”.
Still for that read-out and setting: the same measure for `Nc1cccc(O)c1`: “inactive”.
On the same count and under the same terms, the entry for `O=C(OCC(O)CO)c1ccccc1Nc1ccnc2c(C(F)(F)F)cccc12` (stereo not given) is “inactive”; for `CCOc1cc([N+](=O)[O-])c(OCC)cc1N1CCOCC1` it is “inactive”.
In the case of `N[C@@H](COP(=O)(O)O)C(=O)O`, the activity change, negative = cytotoxicity is -1.1% [at 15.8 µM].
On to `COc1cc(C(=S)N2CCOCC2)cc(OC)c1OC`, for which the Potency result was “inactive”.
With `O=C(O)c1cc(Br)c(O)c(Br)c1`, the Potency result was “inactive”.
The same measure, in the same setting: the same measure for `NCCS`: “inactive”.
The same measure, in the same setting: the same measure for `CCCCCCN`: “inactive”.
The same measure, in the same setting: the entry for `OCCC(F)(F)C(F)(F)C(F)(F)C(F)(F)C(F)(F)C(F)(F)C(F)(F)C(F)(F)F` is “inactive”; for `CCCCCCCCOS(=O)(=O)O` it is “inactive”; for `C=CC(OCC)OCC` it is “inactive”.
As to `O=C1c2cccc3c2[C@H](CCC3)CN1[C@@H]1CN2CCC1CC2`, the Potency entry was “inactive”.
The same measure, in the same setting: the same measure for `CCCCOC(=O)c1ccccc1`: “inactive”.
As for `Cc1ccsc1/C=C/C1=NCCCN1C`, the Potency entry is “inactive”.
Take `Cc1cc2cc3c(C)cc(=O)oc3c(C)c2o1`: the Potency result was “inactive”.
On the same count and under the same terms, the same measure for `CC(=C(CCOC(=O)C(C)C)SSC(CCOC(=O)C(C)C)=C(C)N(C=O)Cc1cnc(C)nc1N)N(C=O)Cc1cnc(C)nc1N`: “inactive”; for `CC(C)C(=O)OCCc1ccccc1`: “inactive”.
Still for that read-out and setting: the entry for `O=S(=O)(O)c1ccc2cc(O)c(S(=O)(=O)O)cc2c1` is “inactive”; for `CCN(CC)CC(=O)Nc1c(C)cccc1C` it is “inactive”; for `C=C(C)C(=O)OCCOP(=O)(O)OCCOC(=O)C(=C)C` it is “inactive”.
Still for that read-out and setting: the same measure for `O=C(c1ccc(O)cc1)c1ccc(O)c(O)c1O`: “inactive”; for `Cc1ccc2c(c1)OCC(=O)CO2`: “inactive”.
For `C=C1CC/C=C(\C)CC[C@@H]2[C@@H]1CC2(C)C`, the Potency entry was “inactive”.
The same measure, in the same setting: the same measure for `C=C(C)C(=O)OCCN(CC)CC`: “inactive”; for `CC(=O)NCc1c(I)c(NC(C)=O)c(I)c(C(=O)O)c1I`: “inactive”; for `CC1(CO)CN(c2ccccc2)NC1=O` (stereo not given): “inactive”.
Same read-out and setting: the same measure for `COc1ccc(OC)c(Cl)c1`: “inactive”; for `O=C(O)c1ccc(Cl)cc1Cl`: “inactive”; for `COc1ccc(S(=O)(=O)N2c3ccc(Cl)cc3[C@@](O)(c3ccccc3Cl)[C@H]2C(=O)N2CCC[C@@H]2C(N)=O)cc1OC`: “inactive”.
With `CNS(=O)(=O)CCc1ccc2[nH]cc(C3CCN(C)CC3)c2c1`, the Potency result is “inactive”.
Still for that read-out and setting: the same measure for `O=C1CC(c2ccc(Cl)cc2)CC(=O)N1`: “inactive”; for `C[C@@H](Oc1ccc(CNC(=O)c2cccnc2Oc2ccc3c(c2)OCO3)c(F)c1)C(=O)O`: “inactive”; for `CC1COc2ccccc2N1` (stereo not given): “inactive”.
Still for that read-out and setting: the same measure for `NNc1nnc(NN)c2ccccc12`: “inactive”.
